In the library only some 2% were active in any assay of this set; here they are far more common.
ADAM17 inh = ADAM17 inhibition, QFRET primary screen; inhibition, % at 6.95 µM; recombinant ADAM17, EDANS/DABCYL FRET peptide cleavage; 370,000 compounds, 0.83% hits; P78536;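 active = inhibition above the mean of compounds lying between control limits plus 3 SD, set per campaign, cut at about 8.5% in these data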
ADAM10 inh = inhibitors of human ADAM10; recombinant ADAM10, EDANS/DABCYL FRET peptide cleavage, 3 h; 370,000 compounds, 0.62% hits; inhibition, % at 7 µM;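 active = inhibition above a per-campaign cutoff equal to the mean of compounds falling between control-based bounds plus 3 SD, cut at about 20% in these data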
GC-B act = GC-B (human) receptor activation. P20594. activation, % at 10 µM. HEK293-GC-B cells, CNP EC30, cGMP TR-FRET; 0% at EC30 CNP, 100% saturating CNP. 370,000 compounds, 0.11% hits. AID 1920062;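 active = activation at 10 µM reaching about 35% in either raw or pattern-adjusted values, limit read from the data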
FAS-TE inh = inhibitors of human fatty acid synthase thioesterase domain. P49327. recombinant FAS-TE, OMFH fluorogenic substrate, fluorescence endpoint. inhibition, % at 15 µM. 360,000 compounds, 0.67% hits;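 active = compounds whose normalised, plate-corrected inhibition of enzyme fluorescence in the single-dose primary screen is 50% or more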
Target sequence (P49327 whole entry, looked up, the tested form may be a part): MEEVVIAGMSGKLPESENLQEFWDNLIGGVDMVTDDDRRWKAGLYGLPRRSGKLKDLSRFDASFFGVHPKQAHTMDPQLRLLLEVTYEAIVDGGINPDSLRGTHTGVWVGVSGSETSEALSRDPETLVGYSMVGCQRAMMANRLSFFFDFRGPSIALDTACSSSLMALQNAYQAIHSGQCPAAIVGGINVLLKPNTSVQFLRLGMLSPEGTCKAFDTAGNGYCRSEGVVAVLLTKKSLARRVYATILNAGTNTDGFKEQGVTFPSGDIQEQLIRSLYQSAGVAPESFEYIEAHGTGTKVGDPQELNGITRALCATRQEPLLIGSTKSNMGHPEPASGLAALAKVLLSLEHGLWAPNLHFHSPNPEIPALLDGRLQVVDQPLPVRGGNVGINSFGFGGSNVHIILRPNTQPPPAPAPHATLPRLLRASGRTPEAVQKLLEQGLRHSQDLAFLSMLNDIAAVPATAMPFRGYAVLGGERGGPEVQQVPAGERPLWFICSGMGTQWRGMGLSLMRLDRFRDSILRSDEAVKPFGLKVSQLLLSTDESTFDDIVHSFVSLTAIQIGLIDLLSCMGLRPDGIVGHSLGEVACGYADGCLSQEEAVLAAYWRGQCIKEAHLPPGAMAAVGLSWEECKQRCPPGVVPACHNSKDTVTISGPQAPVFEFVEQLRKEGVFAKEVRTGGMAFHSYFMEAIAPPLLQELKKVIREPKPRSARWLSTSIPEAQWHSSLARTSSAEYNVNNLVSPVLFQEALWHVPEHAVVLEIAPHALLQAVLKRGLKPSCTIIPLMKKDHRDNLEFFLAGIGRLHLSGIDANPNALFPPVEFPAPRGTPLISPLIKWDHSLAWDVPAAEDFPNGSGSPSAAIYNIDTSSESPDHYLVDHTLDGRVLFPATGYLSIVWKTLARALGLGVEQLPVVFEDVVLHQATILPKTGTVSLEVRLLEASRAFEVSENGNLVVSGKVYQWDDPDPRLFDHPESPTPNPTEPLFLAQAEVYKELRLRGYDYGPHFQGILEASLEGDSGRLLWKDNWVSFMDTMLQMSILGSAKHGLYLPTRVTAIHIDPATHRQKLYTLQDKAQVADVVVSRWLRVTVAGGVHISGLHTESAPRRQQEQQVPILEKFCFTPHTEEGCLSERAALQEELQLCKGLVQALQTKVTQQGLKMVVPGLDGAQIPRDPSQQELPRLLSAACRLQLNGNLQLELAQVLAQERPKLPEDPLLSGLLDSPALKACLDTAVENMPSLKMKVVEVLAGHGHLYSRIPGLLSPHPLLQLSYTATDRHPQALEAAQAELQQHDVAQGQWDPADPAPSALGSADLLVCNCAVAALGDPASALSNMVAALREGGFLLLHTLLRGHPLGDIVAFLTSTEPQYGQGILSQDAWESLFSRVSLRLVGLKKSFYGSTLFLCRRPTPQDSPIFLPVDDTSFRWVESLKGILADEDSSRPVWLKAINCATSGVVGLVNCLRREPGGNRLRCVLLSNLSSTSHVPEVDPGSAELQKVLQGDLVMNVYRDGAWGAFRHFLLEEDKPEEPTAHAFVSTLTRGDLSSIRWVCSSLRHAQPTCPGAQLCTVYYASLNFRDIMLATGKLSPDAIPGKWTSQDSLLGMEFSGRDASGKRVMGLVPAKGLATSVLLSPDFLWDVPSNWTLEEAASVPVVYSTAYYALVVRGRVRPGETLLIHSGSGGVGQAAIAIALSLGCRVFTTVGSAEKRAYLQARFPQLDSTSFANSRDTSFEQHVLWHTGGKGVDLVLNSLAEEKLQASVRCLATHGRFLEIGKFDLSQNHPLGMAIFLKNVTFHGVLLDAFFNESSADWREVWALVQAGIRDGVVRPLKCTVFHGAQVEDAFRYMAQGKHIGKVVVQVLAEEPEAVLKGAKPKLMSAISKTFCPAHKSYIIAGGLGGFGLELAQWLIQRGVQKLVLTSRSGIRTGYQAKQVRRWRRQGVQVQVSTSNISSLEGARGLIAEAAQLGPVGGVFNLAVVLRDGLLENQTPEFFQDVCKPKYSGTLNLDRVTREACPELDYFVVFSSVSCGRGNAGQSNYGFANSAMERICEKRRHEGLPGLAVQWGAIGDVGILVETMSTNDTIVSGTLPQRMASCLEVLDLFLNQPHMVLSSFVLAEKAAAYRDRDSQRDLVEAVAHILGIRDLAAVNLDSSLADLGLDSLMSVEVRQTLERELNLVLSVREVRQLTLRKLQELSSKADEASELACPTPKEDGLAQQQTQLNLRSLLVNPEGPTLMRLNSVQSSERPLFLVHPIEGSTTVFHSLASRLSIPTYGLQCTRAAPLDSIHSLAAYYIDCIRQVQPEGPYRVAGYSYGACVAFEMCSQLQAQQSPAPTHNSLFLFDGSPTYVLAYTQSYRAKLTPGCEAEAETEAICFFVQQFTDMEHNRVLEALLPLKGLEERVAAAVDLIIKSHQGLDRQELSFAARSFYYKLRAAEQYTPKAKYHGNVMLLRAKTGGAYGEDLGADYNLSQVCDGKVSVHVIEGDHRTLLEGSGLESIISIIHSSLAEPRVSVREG
GC-A act = GC-A (human) enzyme activation. P16066. HEK293 GC-A cells, cGMP TR-FRET, EC30 ANP; 0% at EC30 ANP, 100% saturating ANP. activation, % at 10 µM. 370,000 compounds, 0.14% hits. AID 1671463; in the data active = activation above about 40%
ADAM10 counter = ADAM10 inhibition, counter-screen for ADAM17 exosite hits | shares compounds with ADAM17 inh | recombinant ADAM10, EDANS/DABCYL FRET peptide cleavage, 3 h | inhibition, % at 6.95 µM | 2,900 compounds, 47% hits | AID 743256;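 active = mean inhibition over the triplicate runs exceeds the activity threshold set in the earlier primary screen, cut at about 20% in these data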
ADAM17 confirm = human ADAM17 inhibition, confirmation | shares compounds with ADAM17 inh | recombinant ADAM17, EDANS/DABCYL QFRET peptide cleavage | 2,900 compounds, 65% hits | inhibition, % at 6.95 µM;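 active = mean inhibition across replicates above the hit cutoff set in the primary screen, cut at about 8.5% in these data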
Large screens that a line does not name were inactive (follow-up assays come after a bar, where shown).

COC(=O)[C@]12C[C@H](CC(=O)NCc3ccc(OC)c(OC)c3)C(=O)N(Cc3ccco3)C1=C[C@H](C(C)(C)C)O[C@@H]2C	none (no result: FAS-TE inh)
Cc1cccc(CSCCNC(=O)c2ccc(N(C)S(=O)(=O)c3ccccc3)cc2)c1	ADAM17 inh 11 | ADAM10 counter 23 | ADAM17 confirm 12
O=C(NNC(=O)c1csc(-c2ccccc2)n1)c1ccccc1	ADAM17 inh 8.8 | ADAM10 counter inactive | ADAM17 confirm inactive
CN(Cc1ccccc1)C(=O)OCc1cn(Cc2cc(F)cc(F)c2)nn1	none (no result: FAS-TE inh)
Cc1ccc(Cn2ccc(=O)c(OCc3c(Cl)cccc3Cl)c2C)cc1	ADAM17 inh 11 | ADAM10 counter inactive | ADAM17 confirm 10
CC(=O)N1c2ccc(S(=O)(=O)N3CCC(C(=O)Nc4cccc(C(F)(F)F)c4)CC3)cc2CC1C (centres undefined)	ADAM17 inh 10 | ADAM10 counter inactive | ADAM17 confirm 9.4
CCc1ccc([C@H]2[C@@H]3C(=O)C[C@@H]4C(=O)N(c5ccccc5)C(=O)[C@@H]4[C@@H]3CN2S(=O)(=O)c2ccc(C)cc2)cc1	ADAM17 inh 8.7 | ADAM10 counter inactive | ADAM17 confirm 10.4
O=[N+]([O-])c1ccc(C2=NN(CCO)C(=Nc3ccc(OC(F)(F)F)cc3)SC2)cc1	ADAM17 inh 12.0 | ADAM10 counter 32.0 | ADAM17 confirm 17.9
O=C(NCc1ccccc1)[C@@H]1CCCN1C(=O)[C@H]1CCCN1C(=O)c1ccc(F)cc1	none (no result: FAS-TE inh)
C[C@H](O)[C@@H]1CN2CCc3c([nH]c4cccc(-c5ccccc5)c34)[C@@H]2C[C@@H]1N(C)C(=O)C1CCCCC1	none (no result: FAS-TE inh)
CN(Cc1ccccc1)C(=O)c1ccc(NC(=O)Cc2ccc(NC(=O)C3CCCN(C(=O)CCc4ccccc4)C3)cc2)cc1 (centres undefined)	ADAM17 inh 9.4 | ADAM10 counter 21 | ADAM17 confirm 11
C=CCN=C1NC(c2cccc(Cl)c2)C(C(=O)OC)=C(C)N1Cc1cccc(C(F)(F)F)c1 (centres undefined)	ADAM17 inh 10.0 (no result: FAS-TE inh) | ADAM10 counter inactive | ADAM17 confirm inactive
O=C(c1ccco1)c1cn(CC(=O)N2CCCCCC2)c2ccccc12	none
CN1/C(=C/C=C/c2n(C)c3cc([N+](=O)[O-])c([N+](=O)[O-])cc3[n+]2C)C(C)(C)c2ccccc21	ADAM17 inh 9.9 | ADAM10 counter inactive | ADAM17 confirm inactive
CN1/C(=C/C(=O)C2CCC2)Sc2ccccc21	ADAM17 inh 12 | ADAM10 counter inactive | ADAM17 confirm inactive
CC(C)C[C@@H]1COc2cc(Br)ccc2S(=O)(=O)N1Cc1cn(Cc2ccc(F)cc2)nn1	none (no result: FAS-TE inh)
COc1ccc(OC)c(S(=O)(=O)N(CC(=O)NC2CCC(C)CC2)c2cc(C)cc(C)c2)c1 (centres undefined)	none (no result: FAS-TE inh)
O=C(OCC#CCSc1nnc(-c2cccc3ccccc23)o1)C1CC1	none (no result: FAS-TE inh)
CCOC(=O)[C@]12CCCC=C1N(CCCOC)C(=O)[C@@H]2CC(=O)N1CCSCC1	none (no result: FAS-TE inh)
O=C(c1ccccc1)c1ccc(OCC(O)CNCc2ccc(F)cc2)cc1 (centres undefined)	ADAM17 inh 10.0 | ADAM10 counter inactive | ADAM17 confirm inactive
CCCN(C(=O)c1cn(CCC)c2ccccc12)c1ccc(Oc2cccnc2)cc1	ADAM17 inh 10.5 (no result: FAS-TE inh) | ADAM10 counter inactive | ADAM17 confirm 9.1
CCN1C(=O)C(CC(=O)Nc2ccc(OC)cc2)N(Cc2cccnc2)C1=S (centres undefined)	none
O=[N+]([O-])c1nn(-c2ccc(Cl)cc2)n(O)c1=NCc1ccncc1	none
COc1cccc(C(=O)Nc2ccc(C(=O)NCC3COc4ccccc4O3)cc2)c1 (centres undefined)	none (no result: FAS-TE inh)
O=c1[nH]c(CSc2nnnn2-c2ccc(Cl)cc2)nc2ccccc12	none
C[C@H]1COc2cccc(N3CCSCC3)c2S(=O)(=O)N1C	none (no result: FAS-TE inh)
S=c1[nH]nc(COc2ccc(Cl)cc2)n1C1CCCCC1	ADAM17 inh 11.5 | ADAM10 counter inactive | ADAM17 confirm inactive
CCOC(=O)[C@@H]1[C@H]2COc3ccc(Br)cc3[C@H]2N2C(=O)N(c3ccc(Cl)cc3)C(=O)[C@]12C	none
Oc1ccc2ccccc2c1N=Nc1ccccn1	none
COc1cccc(C2C(C#N)=C(N)Oc3c2oc(CO)cc3=O)c1 (centres undefined)	ADAM17 inh 14 | ADAM10 counter inactive | ADAM17 confirm 11
COc1ccc(-c2cc(-c3n[nH]c(=S)n3-c3cccc4ccccc34)[nH]n2)cc1	ADAM17 inh 8.7 | ADAM10 counter inactive | ADAM17 confirm inactive
CCCCNS(=O)(=O)c1ccc2nc(SCC(=O)Nc3ccccc3Cl)[nH]c2c1	ADAM17 inh 9.9 | ADAM10 counter 26 | ADAM17 confirm 12
CCCCOC(=O)c1ccc(NC(=O)Nc2ccc(OC)c(OC)c2)cc1	ADAM17 inh 12 | ADAM10 counter 27 | ADAM17 confirm 13
C#CCN(C[C@H]1[C@H](OC(=O)Nc2cccs2)[C@H](OC(=O)Nc2cccs2)CN(C(=O)OC(C)C)N1C(=O)OC(C)C)S(=O)(=O)c1ccc(C)cc1	ADAM17 inh 12 (no result: FAS-TE inh) | ADAM10 counter 33 | ADAM17 confirm 19
O=C1C[C@@H](c2ccccc2)N=C2N(CC3CC3)C/C(=C/c3ccccc3)N12	none (no result: FAS-TE inh)
COc1ccc(C=Nn2c(-c3ccc(F)cc3)n[nH]c2=S)c(OC)c1OC	none (no result: FAS-TE inh)
COc1ccc(/C=C2\CCCC3C2=NN(C(=O)CSc2ncn[nH]2)C3c2ccc(OC)cc2)cc1 (centres undefined)	none
COc1ccc(C(C)(O)c2nc(-c3ccc4ccccc4c3)cs2)cc1 (centres undefined)	ADAM17 inh 8.8 | ADAM10 counter inactive | ADAM17 confirm inactive
COC(=O)[C@]12C[C@H](CC(=O)NCC34CC5CC(CC(C5)C3)C4)C(=O)N(Cc3ccc(Cl)cc3Cl)C1=C[C@H](C(C)C)O[C@@H]2C1CC1	none (no result: FAS-TE inh)
CCNC(=O)N(C)[C@H]1C[C@H]2c3[nH]c4cccc(-c5cccc(F)c5)c4c3CCN2C(=O)[C@H]1[C@H](C)O	none (no result: FAS-TE inh)
Fc1ccc2c(c1)c1n[nH]c(=S)nc1n2CCc1ccccc1	none

Screening data (PubChem BioAssay)
